The nature of test [1]: Nuclear factor erythroid 2-related factor 2/antioxidant responsive element (Nrf2/ARE) small molecule agonists: luciferase reporter gene qHTS assay in human keratinocytes (AID 1919969). Further: nearly all actives have a fitted effect of over 35% in size. Further: potency means the concentration at half of the fitted maximal effect. In general terms: Reporter assays use an easily measured gene product as a stand-in for the process of interest.
Test [2] has as its target KiSS-1 receptor (Homo sapiens) (UniProt Q969F8). Kind of test: Human kisspeptin (KISS1R) small molecule agonists, calcium flux assay in KISS1R-HEK293 cells (AID 1920064; active means well fitted activation curve with a large enough effect in the repeat runs). In a few lines:
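Kinetic calcium assay, 1 s sampling over 3 min at Ex/Em 480/540, in HEK293 cells engineered with human KISS1R; compounds delivered in DMSO after 1 h dye loading.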
Background: Calcium flux is commonly read through the fluorescence of an indicator in the cells.

A short description of test [3]: G protein-coupled receptor (GPCR) small molecule agonists, calcium flux assay: HEK293 wild type cell line counter screen (AID 1920065). In a few lines: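 Calcium-sensitive dye, loaded 1 h at 37 C into cells cultured 18 h, reports compound-evoked calcium release as fluorescence (Ex/Em 480/540), measured over 3 min. Agonist mode; 15-point titrations, triplicate.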
Test [4] in a line: p53 small molecule agonists, cell-based qHTS assay with human liver microsomes (AID 1963577). The gist of the method: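 Compounds act here after metabolic activation: human liver microsomes and NADPH, both at 0.5 mg/mL final, were co-added to p53RE-bla cells. Incubation ran 16 h at 37 C, followed by LiveBLAzer detection.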
Background: Quantitative high-throughput screening tests each substance at several concentrations.

Test [5] in a line: p53 small molecule agonists, cell-based qHTS assay with rat liver microsomes (AID 1963578). In a few lines: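 Read-out is beta-lactamase reporter fluorescence (LiveBLAzer, 2 h, room temperature, dark) in p53RE-bla cells treated 16 h at 37 C with compound, rat liver microsomes and NADPH, both 0.5 mg/mL final.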
A short description of test [6]: p53 small molecule agonists, cell-based qHTS assay with human liver microsomes: qHTS cell viability counter screen (AID 1963579). Further: nearly all actives have a fitted effect of over 45% in size. The gist of the method:
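Cells carrying the p53 response-element beta-lactamase reporter are treated for 16 h at 37 C with test compounds in the presence of human liver microsomes and NADPH (both 0.5 mg/mL final); ATP-based CellTiter-Glo luminescence then reports viability.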

Test [7] is described as follows: p53 small molecule agonists, cell-based qHTS assay with rat liver microsomes: qHTS cell viability counter screen (AID 1963580). Further: nearly all actives have a fitted effect of over 45% in size. The gist of the method:
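p53RE-bla HCT-116 cells were exposed 16 h at 37 C to compounds with rat liver microsomes (0.5 mg/mL) and NADPH (0.5 mg/mL). Viability was measured in the same wells as ATP content by CellTiter-Glo luminescence.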

A short description of test [8]: p53 small molecule agonists, cell-based qHTS assay: qHTS cell viability counter screen (AID 1963581). Further: nearly all actives have a fitted effect of over 45% in size. In a few lines: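 Following 5 h attachment, HCT-116 p53RE-bla cells took up compound for 16 h at 37 C; the reporter was read with B/G FRET substrate (2 h RT), and viability then via CellTiter-Glo ATP luminescence.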
Test [9] in a line: p53 small molecule agonists, cell-based qHTS assay (AID 1963582; active means well fitted activation curve with a large enough effect in the signal ratio in the repeat runs, not every such curve was filed as active; the % refers to the signal ratio). The gist of the method:
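In this cell-based concentration-response screen, a p53 response element drives beta-lactamase; cells received DMSO-borne compounds after 5 h culture and were incubated a further 16 h before FRET substrate development.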

The target in test [10] is 5-hydroxytryptamine receptor 2A (Homo sapiens) (UniProt P28223). Kind of test: 5-hydroxytryptamine receptor 2A (HTR2A) small molecule antagonists, cell-based qHTS assay (AID 1963586). Further: nearly all actives have a fitted effect of over 45% in size. The gist of the method: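 Antagonist-mode intracellular calcium assay: DOI (4 nM) added after 5 min compound pre-incubation at room temperature to dye-loaded HTR2A-CHO cells. Fluorescence followed for 3 min, sampled every second.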

Test [11] has as its target Muscarinic acetylcholine receptor M1 (Homo sapiens) (UniProt P11229). In words: Cholinergic receptor muscarinic 1 (CHRM1) small molecule antagonists, cell-based qHTS assay (AID 1963588). Further: nearly all actives have a fitted effect of over 40% in size. The gist of the method:
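CHRM1-CHO calcium-flux assay, antagonist mode. Cells were seeded 18 h, dye-loaded 1 h at 37 C and given compound for 5 min at RT, then acetylcholine was added at 50nM. FDSS fluorescence was read 3 min; 15 concentrations, three runs.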

Test [12] shares this target. In words: Cholinergic receptor muscarinic 1 (CHRM1) small molecule agonists, cell-based qHTS assay (AID 1963589). Further: nearly all actives have a fitted effect of over 35% in size. Further: potency means the concentration at half of the fitted maximal effect. In a few lines:
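Measures agonist-induced intracellular calcium rise. Stable human CHRM1 CHO line, 1 h dye load at 37 C, compounds from DMSO, kinetic fluorescence read.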

Test [13] in a line: cAMP Responsive Elements (CRE) small molecule agonists, cell-based qHTS assay (AID 1963590). Further: potency means the concentration at half of the fitted maximal effect. The gist of the method: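 A CRE-responsive beta-lactamase reporter in HEK 293T cells was used. Treatment ran 3 h at 37 C; detection used LiveBLAzer B/G FRET substrate for 2 h at room temperature.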
Test [14] in a line: cAMP Responsive Elements (CRE) small molecule antagonists, cell-based qHTS assay (AID 1963591; active means well fitted inhibition curve with a large enough effect in the signal ratio in the repeat runs, not every such curve was filed as active; the % refers to the signal ratio). In a few lines: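 HEK293T cells carrying a CRE-driven beta-lactamase reporter receive compound and NKH477 (0.25 uM final) for 3 h. Fluorescence from LiveBLAzer B/G FRET substrate is read after 2 h at room temperature.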
The target in test [15] is Beta-2 adrenergic receptor (Homo sapiens) (UniProt P07550). In words: Adrenergic beta2 receptor (ADRB2) small molecule antagonists, cell-based qHTS assay (AID 1963592). Further: series mostly up to about 92 µM; nearly all actives have a fitted effect of over 50% in size. The gist of the method: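 Cells (CHO, stable ADRB2 overexpression) incubated 18-20hr at 37C; compounds added from DMSO; agonist mix (1nM isoproterenol, 100uM IBMX, 25uM Ro-20-1724) added; 0.5hr RT; d2-cAMP and anti-cAMP-cryptate added; 1hr RT; 665/615 nm read.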

Test [16] shares this target. Kind of test: Adrenergic beta2 receptor (ADRB2) small molecule agonists, cell-based qHTS assay (AID 1963593). Further: potency means the concentration at half of the fitted maximal effect.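 On activation: CHO cells stably overexpressing human ADRB2.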 In a few lines:
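CHO cells stably over-expressing ADRB2 were plated overnight at 37C, then dosed with compounds plus a stimulation mix containing 100uM IBMX and 25uM Ro-20-1724 for 0.5hr at room temperature. cAMP was measured by HTRF competition, 1hr.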

In test [17] the target is D(2) dopamine receptor (Homo sapiens) (UniProt P14416). In words: Dopamine D2 receptor (DRD2) small molecule agonists, cell-based qHTS assay (AID 1963594). Further: nearly all actives have a fitted effect of over 35% in size. In a few lines: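 HEK293 cells stably expressing human DRD2, pre-treated with PDE inhibitor Ro20-1724 (0.1 mM final) and compound 10 min at room temperature, then stimulated with NKH477 (200nM […]) for 30 min. cAMP read by HTRF (665/620 nm).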

For test [18] the target is unchanged. In words: Dopamine D2 receptor (DRD2) small molecule antagonists, cell-based qHTS assay (AID 1963595; active means well fitted inhibition curve with a large enough effect in the signal ratio in the repeat runs, with a control signal flat; the % refers to the signal ratio; further: potency means the concentration at half of the fitted maximal effect). In a few lines: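 In this cell-based antagonist screen, compounds act for 10 min at room temperature before a 30 min challenge with 12 nM quinpirole and 200 nM NKH477. cAMP is quantified by HTRF competition in DRD2-HEK293 cells containing 0.1 mM Ro20-1724.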

Test [19] deals with Gonadotropin-releasing hormone receptor (Homo sapiens) (UniProt P30968). Kind of test: Human gonadotropin-releasing hormone receptor (GnRHR) small molecule agonists, calcium flux assay in GnRHR-HEK293 cells (AID 1920063). Further: nearly all actives have a fitted effect of over 35% in size. The gist of the method: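 We seeded human GnRHR-expressing HEK293 cells for 18 hours, loaded them with calcium dye for an hour at 37 C, added test compounds, and recorded fluorescence intensity kinetically for three minutes.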

Test [20] addresses 5-hydroxytryptamine receptor 2A (Homo sapiens) (UniProt P28223). In words: 5-hydroxytryptamine receptor 2A (HTR2A) small molecule agonists, cell-based qHTS assay (AID 1963587). Further: nearly all actives have a fitted effect of over 30% in size. In a few lines:
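CHO cells stably expressing human HTR2A, plated 18 h, loaded with calcium dye 1 h at 37 C. Agonist mode: compounds added and intracellular calcium fluorescence recorded kinetically for 2 min at 1 sec intervals.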

Values joined by “and” are separate entries in the source; they are usually repeats but may differ in a detail not shown here. Equal entries are not always repeated. Results filed as inconclusive are left out. The source holds several records for some structures; these can differ, active in one and inactive in another. Active and inactive are the calls of the source. Unless noted, the call rests on the fitted dose curve.

Chain of Beta-2 adrenergic receptor (Homo sapiens) (P07550 whole entry, looked up): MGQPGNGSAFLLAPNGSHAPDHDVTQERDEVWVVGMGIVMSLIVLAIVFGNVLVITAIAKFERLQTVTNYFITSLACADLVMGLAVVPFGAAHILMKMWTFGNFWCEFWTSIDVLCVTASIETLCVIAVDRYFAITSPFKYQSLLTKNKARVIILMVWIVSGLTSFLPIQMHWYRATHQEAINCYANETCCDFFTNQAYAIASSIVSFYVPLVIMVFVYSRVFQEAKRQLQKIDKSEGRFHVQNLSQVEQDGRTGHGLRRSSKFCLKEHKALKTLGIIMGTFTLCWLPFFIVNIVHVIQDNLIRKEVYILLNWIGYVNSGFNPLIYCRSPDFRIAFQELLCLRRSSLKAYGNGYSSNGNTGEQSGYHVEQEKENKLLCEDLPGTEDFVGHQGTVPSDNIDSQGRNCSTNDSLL
Chain of D(2) dopamine receptor (Homo sapiens) (P14416 whole entry, looked up): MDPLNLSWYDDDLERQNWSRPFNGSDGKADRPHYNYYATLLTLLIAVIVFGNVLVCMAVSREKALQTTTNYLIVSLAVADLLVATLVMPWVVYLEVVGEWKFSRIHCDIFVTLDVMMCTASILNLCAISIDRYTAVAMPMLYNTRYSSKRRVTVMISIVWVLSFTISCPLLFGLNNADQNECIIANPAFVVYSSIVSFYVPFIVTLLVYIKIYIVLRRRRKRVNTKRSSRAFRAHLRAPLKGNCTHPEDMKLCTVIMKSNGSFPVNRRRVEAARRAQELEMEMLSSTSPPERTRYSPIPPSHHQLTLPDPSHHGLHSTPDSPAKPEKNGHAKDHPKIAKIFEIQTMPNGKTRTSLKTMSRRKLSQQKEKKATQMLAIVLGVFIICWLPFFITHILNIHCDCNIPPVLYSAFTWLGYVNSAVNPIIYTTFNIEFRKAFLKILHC
Chain of 5-hydroxytryptamine receptor 2A (Homo sapiens) (P28223 whole entry, looked up): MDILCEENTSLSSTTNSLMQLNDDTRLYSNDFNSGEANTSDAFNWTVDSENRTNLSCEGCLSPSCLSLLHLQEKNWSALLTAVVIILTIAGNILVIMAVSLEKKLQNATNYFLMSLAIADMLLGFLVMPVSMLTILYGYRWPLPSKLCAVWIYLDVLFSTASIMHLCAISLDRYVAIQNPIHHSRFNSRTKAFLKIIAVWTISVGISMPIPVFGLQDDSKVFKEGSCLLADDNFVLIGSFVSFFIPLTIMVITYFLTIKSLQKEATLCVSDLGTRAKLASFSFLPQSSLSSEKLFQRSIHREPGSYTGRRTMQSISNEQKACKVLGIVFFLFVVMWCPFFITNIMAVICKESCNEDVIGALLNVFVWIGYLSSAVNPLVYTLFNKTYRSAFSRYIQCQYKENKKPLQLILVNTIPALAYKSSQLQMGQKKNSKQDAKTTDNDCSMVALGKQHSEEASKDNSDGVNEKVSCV
Chain of Muscarinic acetylcholine receptor M1 (Homo sapiens) (P11229 whole entry, looked up): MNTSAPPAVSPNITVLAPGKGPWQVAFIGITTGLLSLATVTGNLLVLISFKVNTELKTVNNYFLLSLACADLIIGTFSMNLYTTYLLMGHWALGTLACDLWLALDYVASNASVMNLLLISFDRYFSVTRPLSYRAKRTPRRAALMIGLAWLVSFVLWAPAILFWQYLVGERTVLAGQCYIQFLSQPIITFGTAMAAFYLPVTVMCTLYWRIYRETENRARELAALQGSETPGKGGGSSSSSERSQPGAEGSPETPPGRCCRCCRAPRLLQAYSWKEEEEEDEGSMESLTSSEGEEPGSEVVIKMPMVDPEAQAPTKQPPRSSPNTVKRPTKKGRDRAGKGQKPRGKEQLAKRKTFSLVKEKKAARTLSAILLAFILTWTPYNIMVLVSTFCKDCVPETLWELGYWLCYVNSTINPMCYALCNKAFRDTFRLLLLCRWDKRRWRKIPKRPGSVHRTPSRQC
Chain of Gonadotropin-releasing hormone receptor (Homo sapiens) (P30968 whole entry, looked up): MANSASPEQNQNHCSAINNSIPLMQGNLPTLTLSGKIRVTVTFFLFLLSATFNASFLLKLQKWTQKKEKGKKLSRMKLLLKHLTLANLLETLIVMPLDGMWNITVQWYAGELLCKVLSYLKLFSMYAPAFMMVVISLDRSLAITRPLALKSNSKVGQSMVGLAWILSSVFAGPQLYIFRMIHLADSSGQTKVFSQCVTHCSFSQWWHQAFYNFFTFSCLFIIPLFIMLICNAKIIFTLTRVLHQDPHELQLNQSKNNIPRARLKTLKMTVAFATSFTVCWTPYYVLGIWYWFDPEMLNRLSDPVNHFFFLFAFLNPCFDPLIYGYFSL
Chain of KiSS-1 receptor (Homo sapiens) (Q969F8 whole entry, looked up): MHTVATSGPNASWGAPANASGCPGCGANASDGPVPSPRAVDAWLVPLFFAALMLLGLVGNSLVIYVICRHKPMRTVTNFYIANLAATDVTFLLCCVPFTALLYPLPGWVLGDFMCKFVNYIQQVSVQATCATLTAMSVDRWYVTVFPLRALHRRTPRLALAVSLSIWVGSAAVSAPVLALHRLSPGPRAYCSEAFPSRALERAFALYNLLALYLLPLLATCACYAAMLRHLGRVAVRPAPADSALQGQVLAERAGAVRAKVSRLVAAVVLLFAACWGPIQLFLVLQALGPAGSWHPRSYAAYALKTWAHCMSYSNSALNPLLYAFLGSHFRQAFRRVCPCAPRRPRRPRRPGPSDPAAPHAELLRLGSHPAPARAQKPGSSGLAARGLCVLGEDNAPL

For the molecule `CCCCCCCCCCCCCC(=O)OC(C)C`, the Potency result in [1], in [2], in test [3], in test [4], in [5] and in [6] was “inactive” throughout. The Potency result in [7], in [8], in [9], in test [10], in [11] and in [12] was “inactive” each time. The Potency entry in [13], in [14], in test [15], in test [16], in test [17] and in test [18] was “inactive” in each case.

Consider `O=C(O)/C=C\C(=O)O`, for which the Potency entry in test [1], in test [19], in [2], in [3], in test [20] and in test [11] was “inactive” each time. Also, the Potency result in test [12], in [13], in [14], in test [15], in [16] and in [18] was “inactive” throughout.

Take `C=C[C@@]1(C)CC(=O)[C@]2(O)[C@@]3(C)[C@@H](O)CCC(C)(C)[C@@H]3[C@H](O)[C@H](OC(C)=O)[C@@]2(C)O1`: the Potency entry in test [1], in test [2], in [3], in test [4], in [5] and in test [6] was “inactive” each time. Also, the Potency result in test [7], in test [8], in test [9], in test [10], in [20] and in test [11] was “inactive” throughout. The Potency result in test [12] and in [17] was “inactive” throughout. For the same molecule, the Potency was 243 nM (active) and 298 nM (active) in test [13]; 119 nM (active) in [16]; 30.6 nM (active) and 944 nM (active) in test [18].

For the molecule `Cc1ccc2c(n1)Oc1ccc(C(C)C(=O)OCC(=O)N(C)C)cc1C2` (centres undefined), the Potency entry in [1], in [2], in test [3], in test [4], in test [5] and in test [6] was “inactive” in each case. Further, the Potency entry in test [7], in [9], in test [20], in [11], in [12] and in [13] was “inactive” in each case. Besides, the Potency entry in test [14], in [15], in test [16], in test [17] and in test [18] was “inactive” each time.

As to `O=C1NS(=O)(=O)c2ccccc21`, the Potency entry in test [19], in test [2], in test [3], in test [6], in [7] and in test [8] was “inactive” throughout. Besides, the Potency result in test [10], in test [20], in test [11], in [12], in test [14] and in test [15] was “inactive” in each case. Besides, the Potency result in [16], in [17] and in [18] was “inactive” throughout.

For the molecule `Cc1ncc[nH]1`, the Potency entry in [1], in test [19], in [4], in test [5], in test [7] and in [8] was “inactive” each time. Besides, the Potency result in [9], in test [10], in test [20], in test [11], in test [12] and in test [13] was “inactive” throughout. In addition, the Potency result in test [14], in [15], in [16], in test [17] and in [18] was “inactive” each time.

As to `COC(=O)CC(=O)OC`, the Potency result in test [1], in test [19], in test [2], in test [4], in test [5] and in test [6] was “inactive” throughout. The Potency result in test [7], in [8], in test [9], in test [10], in [20] and in test [11] was “inactive” in each case. The Potency result in [13], in test [14], in [16], in test [17] and in [18] was “inactive” each time. The Potency in test [12] is 20.3 µM (active) and inactive.

`CCCCNC(N)=O`: the Potency entry in test [1], in test [19], in [2], in test [3], in [6] and in [7] was “inactive” throughout. Further, the Potency result in [8], in test [9], in [10], in test [11], in [12] and in test [13] was “inactive” throughout. The Potency result in test [14], in [15], in test [16], in test [17] and in [18] was “inactive” throughout.

`COc1cc2c(c(OC)c1OC)-c1ccc(OC)c(=O)cc1[C@@H](NC(C)=O)CC2`: the Potency in test [1] is 152 nM (active) and 217 nM (active) and 188 nM (active). Also, the Potency result in [19], in [2], in [3], in test [14], in test [15] and in [16] was “inactive” in each case. The Potency entry in [17] is “inactive”.

(Values after PubChem BioAssay (Tox21).)
